Conditions in all cases: concentration: 10 µM; 24 h
For assay [1], the system named is HCC1569. Briefly: cell number relative to DMSO (% of DMSO); higher = more cells (less growth inhibition / toxicity). An outline of the steps: (§1)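 In 384-well plates holding 800 HCC1569 or TDF cells per well in RPMI with 10% FBS, compounds were tested at 10 µM for 24 h at 37 °C in triplicate. Fixation used 3.7% formaldehyde. Staining used a rabbit anti-H1.0 antibody with an AlexaFluor 647 secondary, plus DAPI. Each value, H1.0 nuclear intensity or cell number, is a median of replicates shown as percent of the plate control, and HCC1569 values were smoothed for positional effects.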

Assay [2] has as its system TDF. Described as above. An outline of the steps: as §1
Assay [3] has as its system TDF. Briefly: H1.0 immunofluorescence intensity relative to DMSO (% of DMSO); higher = stronger H1.0 induction, active = 120 or more. The procedure, abridged:
as §1

The subject of assay [4] is HCC1569. The experiment in a line: H1.0 immunofluorescence intensity relative to DMSO (% of DMSO); higher = stronger H1.0 induction, active = 140 or more. An outline of the steps: as §1

± gives the standard deviation of the averaged measurements.
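For H1.0 immunofluorescence intensity relative to DMSO in this document: TDF is a line of transformed human dermal fibroblasts of mesenchymal origin.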
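For cell number relative to DMSO in this document: TDF denotes transformed human dermal fibroblasts of mesenchymal origin.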

As for `NC(N)=NOCC[C@H](N)C(=O)O.O=S(=O)(O)O` [L-Canavanine sulfate], the figures for the cell number in the assay with HCC1569 [1] and with TDF [2] were 101 and 81.3, respectively. The H1.0 immunofluorescence intensity with TDF [3] and in the assay on HCC1569 [4] was 107 (inactive) throughout.
As to `CS(=O)(=O)O.S=C=Nc1cccc(C2(N3CCCCC3)CCCCC2)c1` [Metaphit methanesulfonate], the cell number with HCC1569 [1] was 106; in the assay with TDF [2], 107. Also, the H1.0 immunofluorescence intensity is 83.4 (inactive) in the assay with TDF [3] and 94.5 (inactive) in the assay with HCC1569 [4].
On to `COC1=CC(=O)OC(CCc2ccc3c(c2)OCO3)C1` (configuration not stated) [Dihydromethysticin], for which the figures for the cell number with HCC1569 [1] and in the assay with TDF [2] were 96.6 and 105, respectively. Besides, the results for the H1.0 immunofluorescence intensity with TDF [3] and with HCC1569 [4] were 90.4 (inactive) and 83.9 (inactive), respectively.
In the same order, the values of `C1CCC(NC2CCCCC2)CC1` are 96.5, 102, 93.9 (inactive) and 100 (inactive).
On to `Cl.Clc1cc(I)cc(Cl)c1NC1=NCCN1` [p-Iodoclonidine hydrochloride], for which the cell number in the assay with HCC1569 [1] came out at 102; in the assay on TDF [2], 101. The H1.0 immunofluorescence intensity with TDF [3] is 94.9 (inactive); in the assay with HCC1569 [4], 85.2 (inactive).
The like results for `CCCCCC=CCC=CCC=CC=CC(CCCC(=O)O)OO` (configuration not stated) were, in that order, 101, 100, 98.5 (inactive) and 106 (inactive).
In the same order, the values of `COc1ccc(C(=O)c2c(C)n(CCN3CCOCC3)c3cc(I)ccc23)cc1` are 85.1, 82.3, 108 (inactive) and 128 (inactive).
In the same order, the values of `COc1cc(C2c3cc4c(cc3C(O)C3COC(=O)C23)OCO4)cc(OC)c1O` (configuration not stated) [4'-Demethylpipodophyllotoxin] are 59.6, 12.7, 157 (active) and 132 (inactive).
`CN1CC(CNC(=O)OCc2ccccc2)CC2c3cccc4c3c(cn4C)CC21` (configuration not stated) [Metergoline]: the cell number with HCC1569 [1] was 97.2; with TDF [2], 105. For the same molecule, the H1.0 immunofluorescence intensity was 118 (inactive) in the assay with TDF [3] and 120 (inactive) in the assay on HCC1569 [4].
`O=[N+]([O-])c1ncc[nH]1` [Azomycin]: the cell number with HCC1569 [1] was 100; in the assay with TDF [2], 92.6. For the same molecule, the H1.0 immunofluorescence intensity with TDF [3] is 97.8 (inactive); with HCC1569 [4], 93.7 (inactive).
In the same order, the values of `Br.CCCN(CCC)C1CCc2ccc(O)cc2C1` (stereo not drawn) [R-(+)-7-Hydroxy-DPAT hydrobromide] are 99.8, 110, 103 (inactive) and 101 (inactive).
Regarding `Cc1ncc(CNC(=O)N(CCCl)N=O)c(N)n1.Cl` [Nimustine hydrochloride], the cell number in the assay with HCC1569 [1] turned out to be 97.8; in the assay with TDF [2], 64.7. Also, the figures for the H1.0 immunofluorescence intensity with TDF [3] and in the assay with HCC1569 [4] were 104 (inactive) and 94.4 (inactive), respectively.
The like results for `COc1ccc2c(c1)N1C(C=C(C)C)OOC(C)(C)CC3C1C2C(O)C1(O)C(=O)N2CCCC2C(=O)N31` (configuration not stated) [Verruculogen] were, in that order, 102, 106, 96.9 (inactive) and 98.1 (inactive).
The like results for `Cl.O=C1CCC2(O)C3Cc4ccc(O)c5c4C2(CCN3CC2CC2)C1O5` (configuration not stated) [Naltrexone hydrochloride] were, in that order, 103, 115, 90.8 (inactive) and 96 (inactive).
In the same order, the values of `CC12CCC3C(CC=C4CC(O)CCC43C)C1CCC2=O` (configuration not stated) [Dehydroepiandrosterone] are 105, 107, 99.7 (inactive) and 93.6 (inactive).
Regarding `CN(C)C(=O)Oc1cccc([N+](C)(C)C)c1` [Neostigmine], the cell number in the assay with HCC1569 [1] is 104; with TDF [2], 112. The H1.0 immunofluorescence intensity was 96.8 (inactive) in the assay on TDF [3] and 101 (inactive) in the assay with HCC1569 [4].
As to `NC1(C(=O)O)CCC(C(=O)O)C1` (mixture of isomers), the cell number was 104 in the assay on HCC1569 [1] and 106 in the assay on TDF [2]. The H1.0 immunofluorescence intensity with TDF [3] is 96.5 (inactive); in the assay on HCC1569 [4] it was 95.1 (inactive).
Take `Cc1nccc2c1[nH]c1ccccc12` [Harmane]: the cell number came out at 100 ± 0.98 with HCC1569 [1] and 106 ± 11 in the assay on TDF [2]. The H1.0 immunofluorescence intensity with TDF [3] is 97 (inactive); in the assay on HCC1569 [4] it was 96.7 (inactive).
The like results for `CCN1CC2(C)CCC(OC)C34C5CC6CCC(O)(C5C(=O)O6)C(C(O)C23)C14` (configuration not stated) [Heteratisine] were, in that order, 103, 105, 96.1 (inactive) and 88.3 (inactive).
In the same order, the values of `CCC1CN2CCc3cc(OC)c(OC)cc3C2CC1CC1NCCc2cc(OC)c(OC)cc21.Cl.Cl` (configuration not stated) [Emetine dihydrochloride hydrate] are 57.5, 20.6, 114 (inactive) and 99 (inactive).
In the same order, the values of `CN(C(=O)Cc1ccc(Cl)c(Cl)c1)C(CN1CCCC1)c1cccc(OCC(=O)O)c1.Cl` (configuration not stated) [ICI 204,448 hydrochloride] are 104, 104, 89.4 (inactive) and 92.8 (inactive).
For the molecule `COc1ccc2c3c1OC1C(=O)CCC4(O)C(C2)N(CC2CC2)CCC314.Cl` (single isomer, unassigned; (-)) [(-)-3-Methoxynaltrexone hydrochloride], the values for the cell number in the assay on HCC1569 [1] and in the assay on TDF [2] were 104 and 109, respectively. Also, the H1.0 immunofluorescence intensity in the assay with TDF [3] is 88.4 (inactive); in the assay on HCC1569 [4], 86.7 (inactive).
The like results for `Cl.NCC(O)c1ccc(O)cc1` (racemic) were, in that order, 99.3, 106, 93.6 (inactive) and 93.1 (inactive).

Values taken from the supplement of paper PMC7156485.
